Measurements taken from the supplement of paper PMC6555819.

Assays:
Test in all cases: PBM binding z-score (relative to random genomic background probes); higher = stronger binding; sequences stand for … in GC…GCGATTGACAGCGTAGAATGAAGG
[1] = tested on: RARb homodimer (NR concentration 270 nM)
Procedure, shortened: (§1)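 Random background probes are the reference for binding z-scores. These scores derive from regression-normalized fluorescence on custom Agilent 4×180K protein-binding microarrays incubated 1 h with ligand-free nuclear receptor dimers. Binding was detected with antibodies against each partner (one per run).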

[2] = tested on: RARg:RXRa (NR concentration 270 nM, RXRa partner concentration 90 nM)
Procedure, shortened: as §1

[3] = tested on: RARg homodimer (NR concentration 270 nM)
Procedure, shortened: as §1

[4] = tested on: RXRa DBDmut IVT, anti-RXR (DBD mutation: RXRa K156A/R161A, NR concentration 90 nM)
Procedure, shortened: as §1

[5] = tested on: RXRa homodimer (NR concentration 180 nM)
Procedure, shortened: as §1

[6] = tested on: THRa:RXRa (NR concentration 90 nM, RXRa partner concentration 90 nM)
Procedure, shortened: as §1

[7] = tested on: THRa homodimer (NR concentration 90 nM)
Procedure, shortened: as §1

[8] = tested on: VDR homodimer (NR concentration 270 nM)
Procedure, shortened: as §1

CAAACTAGGTCACGAAATGTCAAAGTCGAATGAC
PBM binding z-score [1]: 3.6
PBM binding z-score [2]: 4.86
PBM binding z-score [3]: 5.58
PBM binding z-score [4]: 2.02
PBM binding z-score [5]: 3.79
PBM binding z-score [6]: 3.51
PBM binding z-score [7]: 1.5
PBM binding z-score [8]: 1.1

CGAACTAGGTCAGTGACAGGACAGTGAATAGTAA
PBM binding z-score [1]: 2.76
PBM binding z-score [2]: 3.47
PBM binding z-score [3]: 3.9
PBM binding z-score [4]: 0.653
PBM binding z-score [5]: 1.34
PBM binding z-score [6]: 1.98
PBM binding z-score [7]: 0.499
PBM binding z-score [8]: 0.295

TCTTGTAGATAAATAGAGGTTAAGAAAGTGCGCT
PBM binding z-score [1]: 1.11
PBM binding z-score [2]: 0.845
PBM binding z-score [3]: 0.418
PBM binding z-score [4]: 1.3
PBM binding z-score [5]: 1.46
PBM binding z-score [6]: 1.54
PBM binding z-score [7]: -0.012
PBM binding z-score [8]: 0.923

TCATATAGGTAAACAGGTGAATGTCCGTAAGTTA
PBM binding z-score [1]: 0.605
PBM binding z-score [2]: 0.347
PBM binding z-score [3]: 0.272
PBM binding z-score [4]: 1.27
PBM binding z-score [5]: 1.03
PBM binding z-score [6]: 0.567
PBM binding z-score [7]: 0.511
PBM binding z-score [8]: 0.283

GCTAGTTGGTCAGTGAAAGGTCACACACCGGTCG
PBM binding z-score [1]: 4.96
PBM binding z-score [2]: 5.66
PBM binding z-score [3]: 4.94
PBM binding z-score [4]: 0.305
PBM binding z-score [5]: 5.62
PBM binding z-score [6]: 3.42
PBM binding z-score [7]: 1.71
PBM binding z-score [8]: 1.73

TCCAGCAGGCCAGAGGGTCACTCAAGAGGTACGG
PBM binding z-score [1]: 2.93
PBM binding z-score [2]: 2.61
PBM binding z-score [3]: 1.71
PBM binding z-score [4]: 0.301
PBM binding z-score [5]: 2.29
PBM binding z-score [6]: 1.7
PBM binding z-score [7]: -0.473
PBM binding z-score [8]: 0.227

ACTAGCTGGCCAAGGGTCACTCAAGATTAGTCCG
PBM binding z-score [1]: 3.54
PBM binding z-score [2]: 3.78
PBM binding z-score [3]: 3.54
PBM binding z-score [4]: 0.138
PBM binding z-score [5]: 3.9
PBM binding z-score [6]: 2.48
PBM binding z-score [7]: 0.0817
PBM binding z-score [8]: 0.917

CGTCCTAGGTCATAGGAGGTCAGTGAAGACAGAT
PBM binding z-score [1]: 4.83
PBM binding z-score [2]: 5.44
PBM binding z-score [3]: 5.84
PBM binding z-score [4]: 2.08
PBM binding z-score [5]: 4.28
PBM binding z-score [6]: 5.13
PBM binding z-score [7]: 1.73
PBM binding z-score [8]: 2.29

TGAATGAGGTTCTAAGATCAGGGAACGTTGCAAA
PBM binding z-score [1]: -0.907
PBM binding z-score [2]: -0.113
PBM binding z-score [3]: -0.275
PBM binding z-score [4]: -0.623
PBM binding z-score [5]: -0.155
PBM binding z-score [6]: -0.125
PBM binding z-score [7]: -0.86
PBM binding z-score [8]: -0.351

TGAATGAGGTTATAAGATCACGGAACGTTGCAAA
PBM binding z-score [1]: 0.253
PBM binding z-score [2]: 2.04
PBM binding z-score [3]: 1.23
PBM binding z-score [4]: 0.931
PBM binding z-score [5]: 2.7
PBM binding z-score [6]: 2.08
PBM binding z-score [7]: 0.188
PBM binding z-score [8]: 0.468

AATACAGGGTCATCGCAGGCCAGAGTACGCACAG
PBM binding z-score [1]: 3.53
PBM binding z-score [2]: 5.41
PBM binding z-score [3]: 5.21
PBM binding z-score [4]: 3.48
PBM binding z-score [5]: 6.8
PBM binding z-score [6]: 4.75
PBM binding z-score [7]: 1.42
PBM binding z-score [8]: 3.55

CAGCCTAGGTCTGGGCCAGTATAGGAGGAACGTT
PBM binding z-score [1]: -0.496
PBM binding z-score [2]: -0.501
PBM binding z-score [3]: -0.44
PBM binding z-score [4]: -1
PBM binding z-score [5]: -0.703
PBM binding z-score [6]: -0.77
PBM binding z-score [7]: -1.16
PBM binding z-score [8]: -0.974

TCTCGTTGGTCAAAGGTCACACACTCGAAATGCG
PBM binding z-score [1]: 5.23
PBM binding z-score [2]: 7.05
PBM binding z-score [3]: 6.09
PBM binding z-score [4]: 1.99
PBM binding z-score [5]: 8.17
PBM binding z-score [6]: 4.2
PBM binding z-score [7]: 2.63
PBM binding z-score [8]: 2.94

GCAGACAGGTGAAAGGCAGGTAACTCAGGGTGGC
PBM binding z-score [1]: 0.611
PBM binding z-score [2]: 0.314
PBM binding z-score [3]: -0.0429
PBM binding z-score [4]: -0.432
PBM binding z-score [5]: 0.602
PBM binding z-score [6]: 1.23
PBM binding z-score [7]: 0.167
PBM binding z-score [8]: -0.284

ACAGACAGGTGATGAAAGTAACTCAGGCTATCAT
PBM binding z-score [1]: -0.49
PBM binding z-score [2]: 0.123
PBM binding z-score [3]: 0.169
PBM binding z-score [4]: -0.387
PBM binding z-score [5]: 0.297
PBM binding z-score [6]: -0.0258
PBM binding z-score [7]: -0.579
PBM binding z-score [8]: -0.942

TCTAGTTCGTCAAAGGTCACACACTCGAAATGCG
PBM binding z-score [1]: 4.99
PBM binding z-score [2]: 6.46
PBM binding z-score [3]: 6.31
PBM binding z-score [4]: 2.95
PBM binding z-score [5]: 6.75
PBM binding z-score [6]: 4.64
PBM binding z-score [7]: 2.53
PBM binding z-score [8]: 3.49

ATCCCTAGGTAAAGTTCAGTGAAAGATCGATAGA
PBM binding z-score [1]: 2.36
PBM binding z-score [2]: 1.81
PBM binding z-score [3]: 1.95
PBM binding z-score [4]: 1.28
PBM binding z-score [5]: 1.16
PBM binding z-score [6]: 1.07
PBM binding z-score [7]: 0.22
PBM binding z-score [8]: 2.35

CCTGGTAGGTCAATGGTCAGCTAAAGCAGCTCGC
PBM binding z-score [1]: 2.92
PBM binding z-score [2]: 3.75
PBM binding z-score [3]: 4.04
PBM binding z-score [4]: 0.676
PBM binding z-score [5]: 2.66
PBM binding z-score [6]: 1.56
PBM binding z-score [7]: 0.243
PBM binding z-score [8]: 0.307

ACTATTAGTTGAGACTAGGGCAACCGATAGGTTG
PBM binding z-score [1]: 0.465
PBM binding z-score [2]: 0.376
PBM binding z-score [3]: 0.586
PBM binding z-score [4]: -0.0472
PBM binding z-score [5]: 0.0824
PBM binding z-score [6]: 1.25
PBM binding z-score [7]: -0.533
PBM binding z-score [8]: -0.353

ATCTCTAGGTAAGACTCAGGTCAGTGAAGAACGC
PBM binding z-score [1]: 2.52
PBM binding z-score [2]: 1.49
PBM binding z-score [3]: 1.35
PBM binding z-score [4]: 0.359
PBM binding z-score [5]: 0.773
PBM binding z-score [6]: 2.67
PBM binding z-score [7]: 2.37
PBM binding z-score [8]: 0.803

CTCGAAATGTCGGTTGAGGTGAGTATACGGATAA
PBM binding z-score [1]: 0.344
PBM binding z-score [2]: 0.0589
PBM binding z-score [3]: 0.341
PBM binding z-score [4]: 0.0185
PBM binding z-score [5]: 0.114
PBM binding z-score [6]: 3.31
PBM binding z-score [7]: 1.36
PBM binding z-score [8]: 0.263

TAGCCTAGGTCATGGGCCGGTATACCACGCGAAC
PBM binding z-score [1]: 3.04
PBM binding z-score [2]: 4.1
PBM binding z-score [3]: 4.58
PBM binding z-score [4]: -0.511
PBM binding z-score [5]: 3.4
PBM binding z-score [6]: 3.15
PBM binding z-score [7]: 1.37
PBM binding z-score [8]: 0.45

ACAGACAGGTGAGTGAAGGTAACTCCGCTGGACG
PBM binding z-score [1]: 0.202
PBM binding z-score [2]: 0.0663
PBM binding z-score [3]: 0.259
PBM binding z-score [4]: -0.475
PBM binding z-score [5]: 0.41
PBM binding z-score [6]: 1.29
PBM binding z-score [7]: -0.349
PBM binding z-score [8]: -0.537

ATCTCTAGGTAACAAGTTCAGTGCAAGAGAGGAC
PBM binding z-score [1]: 1.96
PBM binding z-score [2]: 1.28
PBM binding z-score [3]: 1.46
PBM binding z-score [4]: 0.886
PBM binding z-score [5]: 0.703
PBM binding z-score [6]: 2.19
PBM binding z-score [7]: 1.03
PBM binding z-score [8]: 3.19

ACTATTAGTTCAGACGAGGGCAACCGATAGGTTG
PBM binding z-score [1]: 2.05
PBM binding z-score [2]: 1.74
PBM binding z-score [3]: 1.88
PBM binding z-score [4]: 2.26
PBM binding z-score [5]: 0.943
PBM binding z-score [6]: 4.09
PBM binding z-score [7]: 0.384
PBM binding z-score [8]: 2.44

GTAACGAGGGCAAGTTGATAGCAGAGTTTGATGG
PBM binding z-score [1]: 1.71
PBM binding z-score [2]: 1.66
PBM binding z-score [3]: 1.86
PBM binding z-score [4]: 2.07
PBM binding z-score [5]: 0.851
PBM binding z-score [6]: 1.36
PBM binding z-score [7]: 0.0846
PBM binding z-score [8]: 2.23
